In the library only some 1.4% were active in any assay of this set; here they are far more common.
Vif-A3G inh = blocks the Vif interaction with human APOBEC3G | Q9HC16 | Potency, µM (top dose mostly 46.1 µM), for inactives: at the top dose activity, negative = active, actives largely listed as inhibitors | HeLa A3G-eYFP + Vif (tagged APOBEC3G with the HIV-1 protein that degrades it), YFP fluorescence, overnight | 410,000 compounds, 0.076% hits; further: potency means the concentration at half of the fitted maximal effect; on the % scale 0 is the no-effect control and ±100 the full control effect; nearly all actives have a fitted effect of over 60% in size
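HeLa cells stably expressing Vif and C-terminally eYFP-tagged A3G, seeded overnight at 37 deg C, then exposed to compound by pintool overnight at 37 deg C. Rise in yellow fluorescence (Ex 488/Em 500-530, Acumen) marks blocked Vif-driven A3G degradation.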
S-ASM inh = inhibitors of human secretory acid sphingomyelinase; P17405; placental ASM, HMU-PC fluorogenic substrate, 60 min; Potency, µM (top dose mostly 57.5 µM), inactives show at the highest dose activity change, negative = inhibition, hits mostly inhibitors; 340,000 compounds, 0.006% hits; AID 504937; further: potency means the concentration at half of the fitted maximal effect
Target sequence (P17405 47-631 limits assumed): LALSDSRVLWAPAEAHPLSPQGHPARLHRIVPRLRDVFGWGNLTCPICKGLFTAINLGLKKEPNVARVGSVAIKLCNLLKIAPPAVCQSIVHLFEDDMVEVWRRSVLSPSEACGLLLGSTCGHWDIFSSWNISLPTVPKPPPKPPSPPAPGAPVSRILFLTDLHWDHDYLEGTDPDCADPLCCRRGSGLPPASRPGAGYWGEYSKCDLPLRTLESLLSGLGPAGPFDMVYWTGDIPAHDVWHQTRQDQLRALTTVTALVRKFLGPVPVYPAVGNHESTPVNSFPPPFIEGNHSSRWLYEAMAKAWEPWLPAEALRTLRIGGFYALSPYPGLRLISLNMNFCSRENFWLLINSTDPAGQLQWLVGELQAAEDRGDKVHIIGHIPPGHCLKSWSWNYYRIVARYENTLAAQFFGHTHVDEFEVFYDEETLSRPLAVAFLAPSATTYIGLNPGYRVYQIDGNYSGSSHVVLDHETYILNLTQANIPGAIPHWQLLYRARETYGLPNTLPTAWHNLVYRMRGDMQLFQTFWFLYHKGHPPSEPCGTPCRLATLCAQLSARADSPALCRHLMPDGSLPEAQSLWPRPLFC
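Fluorogenic HMU-PC substrate (9 uM final) is turned over by placental ASM in 60 min at 37 C after a 10 min compound preincubation. Reaction ended by alkaline stop (pH 10), with fluorescence read at 386/447 nm.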
pAkt inh = Akt phosphorylation inhibition; 360,000 compounds, 0.32% hits; Neuro2A IGF-stimulated pAkt S473 HTRF, 20 min; active compounds read low; AID 651550; activity change, % for hits at 50 µM; in the data active means activity change below about -80%; inconclusive means mostly about -51% to -80%; further: on the % scale 0 is the no-effect control and ±100 the full control effect
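Neuro2A cells (4,500/well, DMEM with 0.5% FBS) were treated with compound at a single 50 µM final concentration, stimulated with 6 nM IGF for 20 min at 37 °C, and lysed. Phospho-Akt Ser473 was read by HTRF as 665/615 ratio ×10^4.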
ALOX12 inh = inhibitors of human 12S-lipoxygenase ALOX12 | P18054 | purified 12hLO, xylenol orange hydroperoxide absorbance | Potency, µM (titrated, usually from 108 µM), without a hit: at the top dose activity change, negative = inhibition, hits mostly inhibitors | 580,000 compounds, 1.1% hits; further: potency means the concentration at half of the fitted maximal effect; on the % scale 0 is the no-effect control and ±100 the full control effect
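Purified human 12hLO at 150 nM in 25 mM Hepes, 0.01% Triton X-100, pH 7.0, preincubated 15 min at room temperature with compound. Reaction started with 40 uM arachidonic acid, 30 min at room temperature. Hydroperoxide measured by Fe-xylenol orange, 573/405 nm absorbance ratio.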
TSG101-PTAP inh = blocks PTAP/TSG101 interaction to inhibit HIV-1 budding; AID 493005; Q99816; 340,000 tested, under 10 active; Fluorescence polarization, FITC-PTAP peptide / Tsg101 binding; Potency, µM (top dose mostly 115 µM), for inactives: at the highest dose activity change, negative = inhibition, actives largely listed as inhibitors; active means well fitted inhibition curve with a large enough effect in the main read-out, with a control signal flat, not every such curve was filed as active; inconclusive means small, poorly fitted or top-dose-only effect, or effect the other way, or a change in a side signal; inactive means no such curve, though single readings can be large or run the other way; further: potency means the concentration at half of the fitted maximal effect; % of control where 0% means no effect
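Fluorescence anisotropy tracks displacement of a FITC-tagged PTAP peptide (50 nM) from the Tsg101 binding domain (10 uM), following a 20 min room-temperature incubation at pH 7.5.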
Vif-A3F inh = inhibitors of Vif-A3F interaction; HeLa A3F-eYFP + Vif (tagged APOBEC3F with the HIV-1 protein that degrades it), YFP fluorescence increase; Potency, µM (top dose mostly 46.1 µM), for the others: top-dose activity, negative = active; 390,000 compounds, 0.2% hits; further: potency means the concentration at half of the fitted maximal effect; % of control where 0% means no effect; nearly all actives have a fitted effect of over 65% in size
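HeLa cells stably expressing A3F-eYFP plus Vif, plated and incubated overnight at 37 deg C, then exposed to compounds overnight at 37 deg C. Blocked degradation read as raised yellow fluorescence (Ex 488/Em 500-530).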
Active calls of the source: *; i = inactive; ? = inconclusive; · = not tested or not shown; ! = not active in a repeat; [ ] = dose if it differs, or a comment. Unless noted, the call rests on the fitted dose curve; in most records, active means well fitted curve in the direction sought with a large enough effect; inconclusive means small, poorly fitted or top-dose-only effect, or another doubt; inactive means no such curve, though single readings can be large; an effect the other way counts as inactive or inconclusive.

SMILES | Vif-A3G inh | S-ASM inh | pAkt inh | ALOX12 inh | TSG101-PTAP inh | Vif-A3F inh
O=C(Cc1ccc(-c2csc(Nc3ccc(F)cc3)n2)s1)N1CCOCC1 | · | · | · | 31.6µM* | · | ·
COc1cc(OC)c(N(C)S(=O)(=O)c2cccc(C(=O)NCc3cccs3)c2)cc1Cl | -0.6% | · | i | 10µM* | · | -0.2%
CC1(C)CC(=O)C2=C(C1)NC(=O)CC2c1cccc(F)c1 (stereo unspecified) | 0.7% | 10.1% | i | 1.0% | 1.3% | 0.0%
O=C1N=c2ccccc2=C1c1sc(=S)n(NC(=O)c2cccc(O)c2)c1O | -1.1% | ? | i | -29.7% | -1.0% | -14.9%
O=C(O)C(c1c[nH]c2cc(Br)ccc12)N1CCCN(c2ccc(C(F)(F)F)cn2)CC1 (stereo unspecified) | · | · | · | 25.1µM* | · | ·
CC(=O)N1CCC(NC(=O)CSc2ncc(-c3ccccc3)o2)CC1 | · | · | · | 22.3% | · | ·
O=C(CCCn1c(=O)c2cccn2c2ccccc21)N1CCN(c2cccc(Cl)c2)CC1 | · | · | · | -3.3% | · | ·
Cc1ccc(C(=O)N2CCC3(CC2)NC(=O)N(c2cccc(F)c2)N3)s1 | · | · | · | -70.2% | · | ·
CNC(=O)/C=C1\NC(C)(C)Cc2c1ccc1ccccc21 | -3.7% | 1.3% | i | ? | -6.4% | 0.8%
Cc1cc(C)n(CC(=O)Nc2ccc(C(=O)N3CCN(c4ccccc4)CC3)cc2)c(=O)c1C#N | · | · | · | -9.7% | · | ·
CCOc1ccc2nc(NC(=S)N(C)C)sc2c1 | 1.2% | -2.1% | i | 44.7µM* | -5.5% | -2.2%
CC(=O)N1CCN(c2ccc(NC(=O)COc3c(C)cc(C)cc3Cl)cc2)CC1 | · | · | · | 12.6µM* | · | ·
CC(C)c1ccc2cc(C(=O)NCc3ccco3)[nH]c2c1 | · | · | · | 8.5% | · | ·
CCCCn1c(CCC)nc([N+](=O)[O-])c1Sc1ccc(Cl)cn1 | -16.9% | -2.3% | -114.4%* | -13.9% | -2.8% | -5.5%
COc1cc(/C=C/C(=O)c2cccc(O)c2)cc(Cl)c1O | · | · | · | 25.1µM* | · | ·
O=c1cc(-c2ccncc2)oc2c(-c3ccccc3F)nccc12 | · | · | · | -2.3%[176 µM] | · | ·
Cc1ccc(C)c(N(CC(=O)N/N=C/c2ccc(-c3ccc([N+](=O)[O-])cc3)o2)S(=O)(=O)c2ccccc2)c1 | 0.8% | 2.7% | i | 0.8%[57.4 µM] | 2.2% | -21.8%
CN(Cc1cccs1)C(=O)CSc1nc2ccsc2c(=O)n1C | · | · | · | 5.7% | · | ·
COc1cccc(CN2CCC3(Cc4ccccc4NC3=O)C2)c1 (stereo unspecified) | · | · | · | 39.8µM* | · | ·
Nc1nnnn1/N=C/c1ccccc1O | -6.6% | 14.9% | i | 375.0% | -3.5% | 11.7%
c1ccc2c(c1)nnn2Cc1nnc2sc(-c3ccc4c(c3)OCCO4)nn12 | 2.5% | -1.7% | i | ? | -7.5% | -0.2%
Cc1cc(NC(=O)C(C)(C)Oc2nn(CCOc3ccccc3)c3ccccc23)n(C)n1 | · | · | · | -25.1%[176 µM] | · | ·
CC(C)(CO)C(O)C(=O)NCCCS(=O)(=O)O (stereo unspecified) | · | · | · | -26.4% | · | ·
N#CC1=C(NC(=O)c2ccccc2)CCC(C#N)(c2ccccc2)C1 (stereo unspecified) | · | · | · | 5.7% | · | ·
CCc1cc2c(C)cc(=O)oc2cc1OCC(=O)c1ccccc1 | · | · | · | 4.6% | · | ·
SMILES | Vif-A3G inh | S-ASM inh | pAkt inh | ALOX12 inh | TSG101-PTAP inh | Vif-A3F inh
O=C(COc1ccc(F)cc1)Nc1nnc(C2CC2)s1 | 0.5% | 4.4% | i | 0.1% | -4.9% | -1.8%
Cc1ccc(CNc2nc3ccc(C)cc3n3nnnc23)cc1 | 1.3% | · | · | -7.8% | · | 1.7%
CCOC(=O)C1=C(C)C(c2cccc(Oc3ccccc3)c2)NC(=S)N1 (stereo unspecified) | 1.5% | -2.0% | i | 39.8µM* | -5.2% | 1.0%
COc1ccc(CNC(=O)c2ccc(NC(=O)C3CCCO3)cc2)cc1 (stereo unspecified) | 0.8% | 3.9% | -104.9%* | -11.9% | -11.8% | 1.7%
O=C(Nc1cc(C(F)(F)F)ccc1N1CCOCC1)c1cccnc1Cl | 0.0% | 0.0% | -110.6%* | 402.8% | 0.3% | 1.9%
CCCCCCCCN1C(=O)[C@H](CC(=O)NCc2ccc(C)o2)C[C@@]2(C(=O)OC)CCCCC=C12 | · | · | i | 35.5µM* | · | ·
O=C(NC1CCCC1)N[C@@H]1C[C@H](Cn2cc(C3CC3)nn2)[C@@H](O)[C@H]1O | · | · | · | 22.4µM* | · | ·
CCN1CCN(c2nc3ccccc3nc2C(C#N)S(=O)(=O)c2ccc(OC)cc2)CC1 (stereo unspecified) | · | · | · | 17.8µM* | · | ·
CCOc1cc(/C=C/C(=O)c2ccc(C)cc2)cc(Cl)c1O | · | · | · | 22.4µM* | · | ·
CN(C(=O)CNc1cc(F)ccc1F)C1CCS(=O)(=O)C1 (stereo unspecified) | · | · | · | 20.3% | · | ·
CCOc1ccc(OCC(=O)N2CCOCC2)cc1 | -5.5% | -0.9% | -98.5%* | 0.0% | 0.0% | -1.8%
CCn1c(COc2cccc3cccnc23)nnc1SCC(=O)O | -0.3% | -0.3% | i | ? | -3.2% | 0.1%
CCCOc1ccc(C[N+](C)(C)C)cc1C[N+](C)(C)C | · | · | · | 63.1µM* | · | ·
O=C1OC(CN(Cc2ccccc2)Cc2ccccc2)CN1N=Cc1ccc([N+](=O)[O-])o1 (stereo unspecified) | -9.5% | -2.8% | i | 12.6µM* | -5.5% | ?
CCN(CCO)C(=O)CCOc1ccccc1 | · | · | · | 2.6% | · | ·
CCn1c(CN2c3ccccc3Sc3ccccc32)n[nH]c1=S | -6.9% | -16.4% | i | 8.91µM* | -2.5% | -2.0%
CCOC(=O)C1=C(C)C(c2ccc(OC)cc2)NC(=S)N1 (stereo unspecified) | -4.1% | -0.8% | i | 0.0% | -6.2% | -3.3%
Cc1c(/C=N/n2cnnc2)c2ccccc2n1CCOc1ccc(Cl)cc1 | -1.3% | 35.5µM* | i | -1.0% | -1.6% | 8.3%
Cc1ccc(NC(=S)N/N=C2/CCCCc3ccccc32)cc1 | -2.5% | -1.1% | i | 31.6µM* | -7.1% | 0.0%
CCN(CC)C(=O)Cn1c(C)c(/C=C/c2cc[n+](C)cc2)c2ccccc21 | 7.94µM* | ? | i | ? | ? | ?
CC(C)(C)C(=O)Nc1cc(S(=O)(=O)Nc2ccc(Cl)cc2)ccc1O | 0.6% | -3.1% | i | 39.8µM* | -5.2% | -26.1%
CC(C)(C)C(=O)NC(Nc1ccc2ccccc2c1)C(Cl)(Cl)Cl (stereo unspecified) | · | · | · | 14.7% | · | ·
COc1ccccc1NC(=O)Cn1c(-c2ccc(Cl)cc2)nc(C)c(CCO)c1=O | · | · | · | -3.9% | · | ·
Cc1occc1C(=O)Nc1nc(CC(=O)Nc2ccc3c(c2)CCC3)cs1 | · | · | · | -16.7% | · | ·

Screening results from PubChem BioAssay.
